In the library only some 1.6% were active in any assay of this set; here they are far more common.
PrP UTR inh: inhibition of PrP 5' UTR reporter expression. cell-based PrP 5' UTR mRNA reporter, plate reader. inhibition, % (test concentration not listed). 0.35% of 340,000 active; in the data active = inhibition above about 52%; also: 0 = median of the neutral control wells
PfHsp40 rescue: rescue of yeast from PfHsp40 toxicity, primary screen, S. cerevisiae, ATP luminescence. S. cerevisiae expressing PfHsp40, growth rescue. AID 504582, 2011. 0.68% of 340,000 active. growth rescue, % at 12.5 µM; in the data active = growth rescue above about 28%, passing the limit was not always enough; inconclusive = no clear call, values can overlap the other calls;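 also: yeast W303a lacking pdr1 and pdr3 grown in galactose medium; growth measured after three days at 30 °C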
PriA SSB inh: inhibitors of Klebsiella pneumoniae PriA binding to SSB C-terminal tail, primary screen, biochemical, AlphaScreen | AlphaScreen SSBct-PriA binding, biotinylated peptide | inhibition, % at 33 µM | 0.6% of 430,000 active; in the data active = inhibition mostly above about 37%, no sharp cut-off; inactive = mostly below about 20%;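 also: plate controls were negative control peptide for no effect and reference peptide for full effect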
3CLpro inhibitor: SARS-CoV 3CLpro protease inhibitors, primary screen, biochemical, quenched FRET; inhibition, % at 6 µM; 0.14% of 290,000 active; Replicase polyprotein 1ab (Severe acute respiratory syndrome coronavirus), P0C6X7; AID 1706, 2009; recombinant SARS-CoV 3CLpro, quenched FRET peptide cleavage; in the data active = inhibition above about 12%
PrPC surface inh: inhibitors of human cell surface prion protein PrPC, primary screen, cell-based, TR-FRET | 0.43% of 370,000 active | AID 720596, 2013 | inhibition, % at 13.8 µM | TR-FRET read-out | Major prion protein (Homo sapiens), P04156; in the data active = inhibition above about 24%; also: 0% = median of the test wells and 100% = reference compound wells
Vc quorum ag: inducers of Vibrio cholerae quorum light production without autoinducers, primary screen, BH1578 luxS cqsA deficient, single point; activation, % at 18.7 µM; 0.16% of 350,000 active; V. cholerae BH1578 lux reporter, luminescence, 6 h; in the data active = activation mostly above about 9.7%, no sharp cut-off; inconclusive = no clear call, values can overlap the other calls; inactive = mostly below about 3.7%
* marks the source's active call; other numbers are inactive results; i = inactive; ? = inconclusive; / = no result given; + = active, no number; ! = not confirmed by another sample.

SMILES	PrP UTR inh	PfHsp40 rescue	PriA SSB inh	3CLpro inhibitor	PrPC surface inh	Vc quorum ag
COC(=O)c1sccc1NC(=O)Cn1cc(-c2nc(-c3ccc(OC)cc3)no2)ccc1=O	/	/	-18.0	/	/	/
Cc1cccc(C(=O)OCC(=O)Nc2c(C)nn(-c3ccccc3)c2C)c1O	-12.6	/	-3.9	/	-1.6	-0.7
CC(C)Cc1nnc(NC(=O)c2cc(Cl)ccn2)s1	/	/	42.9	/	/	/
CCCN1CCCc2cc(CCNS(=O)(=O)c3ccc(OC)cc3C)ccc21	/	/	52.0*	/	/	/
Nc1ccn(Cc2ccccc2)n1	-0.4	0.8	-9.7	0.7	-2.3	i
COc1ccc(N2C(=O)CC(N3CCC(O)(c4ccc(Br)cc4)CC3)C2=O)cc1 (configuration not stated)	10.0	0.0	-3.0	-3.0	10.7	-0.2
O=C(c1oc(=O)c2ccccc2c1-c1ccccc1)N1CCN(C2CCCCC2)CC1	9.7	-0.1	-16.1	-2.3	-11.4	i
CC(=O)c1sc2c(c1OC(=O)c1ccc(Cl)cc1)c(=O)n(-c1ccccc1)c(=S)n2-c1ccccc1	8.3	-0.5	-18.6	/	8.6	i
O=C(NC(=S)NNC(=O)c1cccs1)c1ccco1	-46.3	-1.1	-9.5	2.5	-1.7	14.3
Cc1cc([N+](=O)[O-])ccc1-c1ccc(C2Nc3ccccc3C(=O)N2O)o1 (configuration not stated)	1.2	167.6*	13.7	8.2	-3.5	-0.3
COc1ccc(Nc2cc(C)nc(Nc3ccc(NS(=O)(=O)c4cc(C(C)(C)C)ccc4OC)cc3)n2)cc1	/	/	43.0*	/	/	/
C/C(=N\NC(=O)COc1ccccc1-c1ccccc1)c1ccccn1	20.7	617.9*	/	-1.2	15.1	-0.3
Cc1cccc(Cn2cc(C=O)c3ccccc32)c1	19.2	3.1	-17.5	-1.5	7.3	0.6
CCOC(=O)C1(Cc2cccc(Cl)c2)CCCN(C(=O)c2ccco2)C1 (configuration not stated)	-27.8	1.2	-6.0	3.9	5.0	-0.4
COc1cc(-c2ccc3c(=O)c4ccccc4n(C)c3c2)cc(OC)c1OC	-2.6	28.3*	-56.9	-7.9	-15.3	-0.6
Cn1nc(CNC(=O)C(C)(C)Oc2ccc(Cl)cc2)cc1-c1ccco1	/	/	6.0	/	/	/
O=C(CSc1ccccc1)NC(=O)NCc1ccccc1	-6.6	83.6*	0.2	4.3	2.1	0.3
CCc1ccc(OCCS(=O)(=O)NCc2ccc(Cl)cc2)cc1	/	/	-8.0	/	/	/
O=C(NN=CC1C(=O)NC(=S)N(c2ccccc2)C1=O)c1ccc(O)cc1 (configuration not stated)	/	/	4.7	/	/	/
O=C1CC(c2ccccc2F)C(=O)N1 (configuration not stated)	/	/	42.0*	/	/	/
O=C(O)c1cc(-n2ccnc2)ccn1	/	/	72.2*	/	/	/
CCC(C)(C)c1ccc(OCCCC[n+]2cccc(C)c2C)c(C(C)(C)CC)c1	-3.2	44.9*	-3.4	4.4	17.1	i
Cc1ccccc1C(=O)Nc1cccc(NC(=S)NC(=O)c2cccs2)c1	-0.6	-0.2	-1.7	-2.9	4.9	+
Cc1cccc(C(=O)O/N=C(\N)Cc2cccc3ccccc23)c1	-24.2	300.2*	i	-0.9	/	-0.9
O=C(COc1ccccc1Cl)Nc1ccc(C(=O)N2CCCCC2)cc1	-11.3	-1.0	-2.4	-0.5	4.1	0.8
SMILES	PrP UTR inh	PfHsp40 rescue	PriA SSB inh	3CLpro inhibitor	PrPC surface inh	Vc quorum ag
CCOc1ccccc1C(=O)NCC[C@H](O)c1ccoc1	/	/	-2.0	/	/	/
CC(NC(=O)/C=C/c1ccccc1)c1ccccc1 (configuration not stated)	1.9	0.9	-0.8	6.7	-1.8	-2.1
COCCN1CCCc2ccc(NC(=O)c3ccc(Br)cc3)cc21	/	/	61.0*	/	/	/
O=C(NN=C(Cc1ncc[nH]1)c1ccccc1)c1ccncc1	/	/	47.9*	/	/	/
COc1ccc(C(=O)NC(=S)NNC(=O)[C@H]2C[C@@H]2c2ccccc2)cc1OC	-4.2	65.7*	-1.4	-0.4	-0.1	-0.5
O=C(Nc1ccc(Cl)cc1)N1CCCN(c2ccc(C(F)(F)F)cc2[N+](=O)[O-])CC1	-9.2	44.3*	-1.1	4.9	-0.5	-0.3
COc1ccc2cnn(-c3ccc(OC(F)(F)F)cc3)c(=O)c2c1OC	-46.5	10.3	-9.3	3.1	-0.1	0.9
CN(C)CCN(C(=O)CCCc1ccccc1)C1CCOCC1	/	/	-13.0	/	/	/
O=[N+]([O-])c1cc(C(F)(F)F)ccc1N1CCC(O)CC1	-20.9	0.8	2.2	5.8	-21.4	-0.5
Cc1cc(=O)[nH]c(NN=Cc2ccccn2)n1	/	/	83.3*	/	/	/
CCn1nc(/C=C/c2ccccc2)nc2c(=O)n(C)c(=O)nc1-2	-43.3	275.9*	3.0	5.0	-20.2	0.7
CCn1c(NC(=O)c2ccco2)c(-c2ccc(OC)cc2)c(=O)c2ccccc21	/	/	9.0	/	/	/
O=C1c2ccccc2NC(c2ccc(Cl)cc2Cl)N1O (configuration not stated)	19.7	292.3*	2.3	-0.3	4.0	-0.2
Nc1ccc(N=Nc2ccccc2)cc1	-51.2	-1.6	48.6	0.1	-5.7	i
CN(C)c1nc(SCc2ccccc2Cl)nc2c1CCCC2	3.3	155.0*	-37.9	-2.4	/	i
CCCc1c(C)nc2ccccc2c1SCCC#N	-9.1	0.2	7.3	-2.8	-1.0	-0.3
O=c1ccc(-c2ccccc2F)nn1Cc1nc(-c2ccc3c(c2)OCO3)no1	/	/	-2.0	/	/	/
O=C(NNc1nc2cc3c(cc2s1)OCO3)c1cccc(F)c1	-22.1	39.9*	-3.5	6.5	-1.1	-0.3
O=C1c2ccccc2NC(c2ccc(-c3cccc(F)c3)o2)N1O (configuration not stated)	-57.4	108.7*	3.2	/	-4.5	i
O=C(c1cnn(-c2ccccc2)n1)N1CCN(C(=O)C2CC2c2cccs2)CC1 (configuration not stated)	/	/	-1.0	/	/	/
COc1ccc2c(COC(=O)c3cccc(S(=O)(=O)NCC(C)C)c3)cc(=O)oc2c1	-28.3	-0.2	3.5	8.3	4.0	-6.9
Cc1ccc(C(=O)Nc2scc(-c3ccccc3)c2C(=O)O)cc1	-19.9	118.9*	-0.3	/	-0.8	i
O=C(NCc1ccc2c(c1)OCO2)c1ccccc1	-31.4	-0.1	-6.6	2.1	6.4	-0.4
O=C(Nc1nc(-c2ccccn2)cs1)c1ccncc1	/	/	157.0*	/	/	/
OCc1ccc(-c2nn(Cc3ccccc3)c3ccccc23)o1	12.1	0.9	41.5*	/	10.5	-0.3
SMILES	PrP UTR inh	PfHsp40 rescue	PriA SSB inh	3CLpro inhibitor	PrPC surface inh	Vc quorum ag
Cc1cc(NC(=O)c2cccc3ccccc23)n(-c2nc3c(cnn3-c3ccc(F)cc3)c(=O)[nH]2)n1	/	/	43.0*	/	/	/
CC1(C)CC(=O)c2sc(NC(=O)c3sc4ccccc4c3Cl)nc2C1	/	/	-6.0	/	/	/
COC[C@@](C)(O)CNC(=O)C(=O)Nc1ccccc1SC	/	/	3.0	/	/	/
O=C(CN1C(=O)CC(c2ccccc2)=Nc2ccccc21)NCc1ccccc1	-16.7	119.4*	-0.2	4.6	-4.0	i
COc1ccc(-c2nc(C#N)c(N3CCN(C)CC3)o2)cc1	/	/	54.2*	/	/	/
Cc1csc(NC(=O)CSc2ccc(-c3ccccn3)nn2)n1	-23.3	?	63.2*	1.4	1.8	-0.2
NC(=O)C1CCN(C2=C(NS(=O)(=O)c3ccc(Cl)cc3)C(=O)c3ccccc3C2=O)CC1	-32.2	-0.2	28.3	-1.6	-54.6	-6.9
